Reference: PubChem BioAssay (NCATS)
Records with an inconclusive call do not appear. Activity calls are given as the source filed them. Calls come from the whole dose curve; as a rule, active = well fitted inhibition curve with a large enough effect in the repeat runs; inconclusive = weak or mixed curves; inactive = no such curve, though single readings can be large or run the other way.

The molecules below were run against Cytochrome P450 2C9 (Homo sapiens) (UniProt P11712) (assay: Cytochrome P450 family 2 subfamily C member 9 (CYP2C9) small molecule antagonists: luciferase biochemical (cell-free) qHTS assay (AID 1645842; note: nearly all actives have a fitted effect of over 55% in size)). Details: P450-Glo CYP2C9 enzyme assay, luciferin luminescence; series mostly up to 57.4 µM.
Method: National Center for Advancing Translational Sciences [NCATS] Assay Overview: Cytochrome P450 (CYP) enzymes are membrane-bound hemeproteins that play a key role in metabolism of drugs and xenobiotics. Assaying the effect of chemicals on CYP isozymes is useful to minimize the adverse drug reactions and toxicities in drug development process. Chemical compounds were tested for their effect on CYP enzyme activities by using P450-Glo (TM) screening systems (Promega Corporation, Madison, WI). These systems provide a luminescent method containing proluciferin substrates and are converted to luciferin products by CYP isozymes. The luciferin products formed are detected with a luciferin detection reagent, and the amount of light produced is proportional to CYP activity. P450-Glo (TM) CYP2C9 screening system (Catalog. No. V9790) was used to detect the compounds that interfere in CYP2C9 activity.
Assay Protocol Summary: Two ul of enzyme-substrate mix supplemented with 0.4% Bovine Serum Albumin was dispensed into medium binding white/solid 1536-well plates (Greiner Bio-One North America Inc., Monroe, NC) using a Flying Reagent Dispenser (FRD, Aurora Discovery, San Diego, CA). […] The assay plates were incubated at room temperature for 10 min. Then 2 ul of NADPH regeneration solution was added to each well of the assay plates using an FRD and incubated at 37C for 1 h. The reaction was stopped by adding 4 ul of detection reagent using an FRD and after 20 min incubation at room temperature, the luminescence signal was measured using a ViewLux plate reader (Perkin Elmer, Shelton, CT). Data were expressed as relative luminescence units.
Potency is the fitted concentration of half-maximal effect.

Chain of Cytochrome P450 2C9 (Homo sapiens) (P11712 whole entry, looked up): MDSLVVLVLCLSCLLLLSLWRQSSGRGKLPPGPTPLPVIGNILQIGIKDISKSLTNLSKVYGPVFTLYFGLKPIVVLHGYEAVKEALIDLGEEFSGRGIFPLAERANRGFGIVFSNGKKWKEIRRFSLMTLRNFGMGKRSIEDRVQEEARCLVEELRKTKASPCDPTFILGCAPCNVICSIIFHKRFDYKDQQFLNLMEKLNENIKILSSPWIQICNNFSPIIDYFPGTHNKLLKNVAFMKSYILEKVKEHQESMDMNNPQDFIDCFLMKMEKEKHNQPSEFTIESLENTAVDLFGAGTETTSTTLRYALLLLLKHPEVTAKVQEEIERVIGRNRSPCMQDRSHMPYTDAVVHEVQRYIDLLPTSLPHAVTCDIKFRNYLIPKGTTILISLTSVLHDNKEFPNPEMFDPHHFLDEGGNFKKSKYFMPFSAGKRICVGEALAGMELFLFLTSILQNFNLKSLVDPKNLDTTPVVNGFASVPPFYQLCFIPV

Structure (SMILES)	Potency
O=C1CN=C(c2ccccc2Cl)c2cc(Br)ccc2N1	13.5 µM (active)
COc1ccc2c(c1)c(CCN(C)C)cn2S(=O)(=O)c1ccccc1	15.1 µM (active)
Cc1sc2c(c1C)C(c1ccc(Cl)cc1)=N[C@@H](CC(N)=O)c1nnc(C)n1-2	inactive
COc1ccsc1CNCC[C@@]1(c2ccccn2)CCOC2(CCCC2)C1	inactive
CN(C(=O)CN1C(=O)COc2cc(Cl)c(Cl)cc21)[C@@H](CN1CCCC1)c1ccc(-c2cccc(C(N)=O)c2)cc1	13.5 µM (active)
c1cncc(OC[C@@H]2CCN2)c1	inactive
O=S(=O)(c1ccccc1F)N1CCOc2c(N3CCNCC3)cccc21	9.52 µM (active)
CC(C)[C@H](NC(=O)c1nn(Cc2ccc(F)cc2)c2ccccc12)C(N)=O	6.74 µM (active)
CN1CCC2=C(C1)c1ccccc1Cc1ccccc12	inactive
CN(C(=O)C(c1ccccc1)c1ccccc1)[C@H](CN1CC[C@H](O)C1)c1ccccc1	inactive
C[C@H]1CN(Cc2ccc(CC(=O)N3CCC(Nc4cccc(F)c4)CC3)cc2)CCN1	inactive
COc1ccc2[nH]c(-c3ccccc3)c(CCN(C)C)c2c1	16.9 µM (active)
N#Cc1ccc(N2CCN(C(=O)COc3ccc4[nH]cc(CCN)c4c3)CC2)cc1	1.69 µM (active)
CCOc1cc(C=O)ccc1O	inactive
Cc1ccccc1CN1CCC(N2CCC(n3c(=O)[nH]c4ccccc43)CC2)CC1	inactive
CCOP(=S)(OCC)SCSc1ccc(Cl)cc1	0.213 µM (active)
O=C1Nc2ccc3ncsc3c2/C1=C/c1cnc[nH]1	3.38 µM (active)
O=C1CN=C(c2cccc(Br)c2)c2oc3ccccc3c2N1	10.7 µM (active)
OC(CNc1ccccc1)Cn1c2ccc(Br)cc2c2cc(Br)ccc21 (stereo not given)	5.35 µM (active)
CCOc1ccc(Oc2ccc(OCc3cc(F)ccc3F)cc2)c(N)c1	10.7 µM (active)

Structure (SMILES)	Potency
CN1C(=O)CN=C(c2ccccc2Cl)c2cc(Cl)ccc21	21.3 µM (active)
COC1(C[S@@](=O)c2ccccc2)CCN(CCc2c[nH]c3ccc(F)cc23)CC1	inactive
CC(=O)N1N=C(c2ccc(N)cc2)c2cc3c(cc2C[C@H]1C)OCO3	12 µM (active)
CC1(C)C(=O)N(c2ccc(C#N)c(C(F)(F)F)c2)C(=S)N1c1ccc(C(N)=O)c(F)c1	19 µM (active)
NCCCCCNC1(c2ccccc2)CCCCC1	inactive
CC(O)(c1ccccc1)C(Cc1ccc(Cl)cc1)n1cncn1 (stereo not given)	0.952 µM (active)
CCCCCn1cc(C(=O)Cc2ccccc2OC)c2ccccc21	1.9 µM (active)
Cc1ccc(Cn2nc(C(=O)N[C@@H]3C(C)(C)[C@@H]4CC[C@@]3(C)C4)cc2-c2ccc(Cl)c(C)c2)cc1	2.68 µM (active)
Cc1sc2c(c1C)C(c1ccc(Cl)cc1)=NC(CC(=O)Nc1ccc(O)cc1)c1nnc(C)n1-2 (stereo not given)	inactive
CC(=O)NCCCOc1ccc(C(=O)N2CCC(N3C(=O)CCc4ccccc43)CC2)cc1	inactive
N#Cc1cn([C@@H]2O[C@H](CO)[C@H](O)[C@@H]2O)c2ncnc(N)c12	inactive
O=C(N[C@H]1CN2CCC1CC2)c1cc2cccc(Cl)c2s1	inactive
COc1cc(N2CCN(C)CC2)ccc1N	inactive
CCc1nn(C)c(C(=O)NCc2ccc(Oc3ccc(C)cc3)cc2)c1Cl	5.35 µM (active)
O=C(NCCN1CCC2(CC1)C(=O)NCN2c1cccc(F)c1)c1ccc2ccccc2c1	12 µM (active)
CCCCCn1cc(C(=O)C2C(C)(C)C2(C)C)c2ccccc21	10.7 µM (active)
CCCCCn1cc(C(=O)Oc2cccc3cccnc23)c2ccccc21	3.38 µM (active)
COc1ccc(C(C)(C)C)cc1CN[C@H]1C2CCN(CC2)[C@H]1C(c1ccccc1)c1ccccc1	26.8 µM (active)
CN(C)c1cc2c(cc1Sc1nc3c(N)nccc3n1CCNCC(C)(C)C)OCO2	3.79 µM (active)
Fc1cc(F)c2c(c1)C1C=CCC1C(c1cccnc1)N2 (stereo not given)	5.35 µM (active)
